Results as given in the supplement of paper PMC3334620.
Whole data set: some 33,000 sequences, median “E-score (-0.5 to 0.5)” near -0.016, cut for the highest 2% near 0.3. For the sample, the highest values were picked, then their nearest neighbours and some sequences at random.

biological target: T1, Yer184c (UniProt P39961); assay: PBM E-score (8-mer binding enrichment) (E-score (-0.5 to 0.5)); higher = stronger / more preferred TF binding; conditions: protein concentration: 100 nM; construct: GST-full length
T1 sequence: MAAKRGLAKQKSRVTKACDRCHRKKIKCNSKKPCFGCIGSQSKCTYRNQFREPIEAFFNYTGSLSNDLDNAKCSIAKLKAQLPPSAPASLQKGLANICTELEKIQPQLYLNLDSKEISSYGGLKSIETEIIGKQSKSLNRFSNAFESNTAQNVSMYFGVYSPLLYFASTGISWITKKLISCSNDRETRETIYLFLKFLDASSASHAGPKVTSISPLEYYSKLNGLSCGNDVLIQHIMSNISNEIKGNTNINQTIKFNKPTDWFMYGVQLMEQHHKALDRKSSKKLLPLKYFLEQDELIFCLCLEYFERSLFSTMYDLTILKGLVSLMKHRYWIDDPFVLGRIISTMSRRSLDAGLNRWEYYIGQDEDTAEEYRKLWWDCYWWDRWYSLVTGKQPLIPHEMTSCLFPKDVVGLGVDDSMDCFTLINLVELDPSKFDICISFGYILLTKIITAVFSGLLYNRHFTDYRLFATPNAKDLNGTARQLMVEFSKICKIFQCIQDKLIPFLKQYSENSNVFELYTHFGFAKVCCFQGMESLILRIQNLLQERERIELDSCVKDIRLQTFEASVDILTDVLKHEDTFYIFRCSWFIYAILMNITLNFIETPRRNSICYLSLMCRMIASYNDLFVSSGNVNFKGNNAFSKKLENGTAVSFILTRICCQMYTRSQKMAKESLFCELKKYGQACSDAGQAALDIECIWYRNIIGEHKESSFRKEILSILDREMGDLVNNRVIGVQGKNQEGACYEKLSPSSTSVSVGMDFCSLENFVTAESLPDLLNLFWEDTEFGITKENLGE
Experimental: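 Universal 'all 10-mer' protein binding microarrays (Agilent AMADID 015681) probed with GST-tagged S. cerevisiae TFs (full-length or DBD) made by in vitro transcription/translation (PURExpress), about 100-200 nM. Bound TF was detected with fluorescent anti-GST. Each ungapped 8-mer (which stands for itself and its reverse complement) is scored by the PBM enrichment score (E-score), a modified Wilcoxon-Mann-Whitney statistic from -0.5 to +0.5, computed with the Universal PBM Analysis Suite. Scale: above 0.35 generally sequence-specific binding.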

Sequence	PBM E-score
ACATCCGA	0.346
CGGCCTTC	0.33
GAACATTC	0.102
AGCCGCGG	0.419
GGCCCGGA	0.301
ATCCATAA	0.168
AAAATCCA	-0.0451
ATCCTTGA	0.0411
GTCCGGAA	0.429
CGAGGTTA	-0.00293
CCCTTTGA	-0.266
ATATATAG	0.282
ATTGTCCG	0.345
CTTAGTGC	0.081
GGACCTGA	-0.0219
GACGAAGA	0.0167
ATATTCCC	0.176
CATCTCCC	-0.0754
ATGCCGTA	0.196
CAGATCCC	-0.21
ATACGCTA	0.0126
CGAACCGA	0.328
GAAGTAGC	-0.00548
CCCGGACC	0.149
AATCCGGG	0.269

Sequence	PBM E-score
TCAACGGA	0.315
ATAAATTG	0.254
CTCTTCAA	-0.129
TGTATAAA	0.0524
AGAGACCG	-0.00169
ATCGGATA	0.369
ATTCGGAG	0.205
CATCCGGC	0.358
ATGCGGCC	0.109
AAGTCTAA	-0.093
CCCAAGTC	-0.223
GTAGGTTA	-0.00416
ACCGCGGC	0.344
ACCGCGGT	0.195
ATAGAAAT	0.318
CGGCGGAA	0.298
ACCTCCGT	0.107
ATGGCGTA	-0.111
ACAATCGG	0.307
TATTCGCA	0.0122
ATCGGTCC	0.0402
AATGGTAC	-0.00404
GGCCGGCA	0.415
CGTGCGTC	0.0693
CAACTGAC	-0.106

Sequence	PBM E-score
GCTTCGGA	0.304
AACGAACT	0.0561
AGTGAGCA	-0.0113
AGCCATCG	-0.189
ACCGGCAC	0.363
CCATCTTC	0.173
CGGGTTGC	0.118
AACAAACT	0.277
TGTTTTAA	0.327
AACGGAAT	0.365
CTGTGCTA	-0.119
ACGGCCGG	0.372
CTCTTAGA	0.0666
CGGCCGTC	0.278
CCTCTTCG	-0.00118
ACCACAAG	-0.0787
GACGGCAA	0.148
TCGCTAAA	0.0346
ATCCGACC	0.0769
AAAAATTA	0.253
CTATGATA	0.162
AATAATAT	0.333
CAGCTCCG	0.222
AGACCAAC	-0.108
GCCGAAGC	0.246

Sequence	PBM E-score
CCATAGCG	-0.124
CAGAAGGA	-0.224
CCGGAAGC	0.329
AAAAATGC	0.143
ATCGCAGA	-0.132
ACTCGGCC	0.121
ATTCGCCG	0.334
ATTCCGCA	0.139
CCTCGCCC	-0.125
CGAATGCA	0.0594
CGTTCAGA	-0.0522
CCCGGAGA	0.222
GTTTGCTA	0.0684
CCGGCGGA	0.369
ATGCCAGA	0.0873
GGGTCTAC	-0.06
ACGGATTG	0.161
ACACTAGC	-0.101
ATTAAAAA	0.323
ATTTTTTA	0.274
CGGGCTAC	0.00991
ATTCTCGA	0.0246
AAACTGTC	-0.133
CGCCGGGC	0.286
CTCTCGGC	0.238

Sequence	PBM E-score
AGTGCCGC	0.123
TGGATCAA	-0.0363
CAAGCCTC	-0.237
GTCGCCGA	0.219
TATTCCCA	0.0619
ACCCAATC	-0.00791
GGGGAACA	-0.17
GGGTTAGA	-0.134
GCCGGACC	0.214
ATATAACC	-0.0755
AATCCTGA	0.0482
ACGGAACT	0.197
ATATGGAT	-0.0237
ACTTCCGA	0.285
ACCCTCCC	0.0834
AAACCGCC	0.147
GGCGGCAC	0.0696
CTCACCCA	-0.0925
ACAATCGT	-0.28
ACGAAATA	0.11
ATTGGTGG	-0.0975
TCGATTAA	0.148
ACCACGGA	0.107
AGCGGCCG	0.315
GCGGCAAA	0.107

Sequence	PBM E-score
CCCCGAGA	-0.123
AATTATCC	0.116
CGATCCGA	0.305
ACTCCGTG	0.1
GCGCCGAA	0.343
TTACGGAA	0.355
GCGGTTGA	0.113
CCTGCATA	-0.105
TATTCGAA	-0.106
ACGGGCTG	-0.045
GCGGCCGA	0.242
CGGATCCC	0.171
ACAGTAGT	-0.0892
CTCGCCGA	0.193
GATGCCAA	-0.105
ATTCCGTA	0.322
AGCTCCAG	-0.151
GAATCGGC	0.254
GGGACAAC	-0.0988
AGGCATTA	-0.187
TGGCTAAA	0.0133
ACCGAAAG	0.181
ATATTTAC	0.202
ATGGAAAA	0.158
CACTGTCC	0.0762

Sequence	PBM E-score
GTAAAGAC	0.0705
CGGAGACC	0.0297
AGATCCGG	0.263
ATACATAT	0.255
ACGGCTGC	0.0869
GACCAAAA	0.309
CGCCATTC	0.0678
ATGTATGC	0.0572
CGGAGCGA	0.332
ATTGTTGA	0.141
CGGTTGAC	0.113
GGGAAAAA	0.123
CAACGGAA	0.36
CAGCCTCG	-0.0314
AACCTCTT	0.178
ATTTCTTG	0.216
CACCAGGC	-0.103
CGCGGGAA	0.311
CCTCAACA	0.126
ATCACAAT	0.0634
GATCCGAC	0.0808
AACATCAA	0.156
